In PubChem BioAssay (NCI):
This is part of a sample that, as a whole, favours compounds with a hit. Of some 79,000 tested, about 15% had one in any assay. Activity calls are given as the source filed them. No stated cut-off is given here; in the data, active means growth inhibition above about 70%; inactive means the rest.

Legend:
[1] = NCI Yeast Anticancer Drug Screen. Data for the rad50 strain (AID 155);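 further: 0% = growth of vehicle-only cultures of the same strain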; details: S. cerevisiae rad50 strain growth inhibition, stronger effect = higher value
How it was run: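 Vehicle-treated cultures provide the reference for the growth inhibition reported for compound-exposed, repair-deficient yeast.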

[2] = NCI Yeast Anticancer Drug Screen. Data for the mec2-1 strain (AID 157); details: S. cerevisiae mec2-1 strain, stronger effect = higher value
How it was run: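 Strain: mec2-1 (DNA repair/cell cycle alteration). Compound exposure, then growth measured; inhibition expressed relative to vehicle.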

[3] = NCI Yeast Anticancer Drug Screen. Data for the sgs1 mgt1 strain (AID 161);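 further: 0% = growth of cultures given vehicle only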; details: S. cerevisiae sgs1 mgt1 strain, stronger effect = higher value
How it was run: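 Mutant yeast exposed to compound; growth scored against vehicle-only wells.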

[4] = NCI Yeast Anticancer Drug Screen. Data for the cln2 rad14 strain (AID 165);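 further: 0% = growth equal to vehicle treated cultures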; details: S. cerevisiae cln2 rad14 strain, stronger effect = higher value
How it was run: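 Compounds are applied to the cln2 rad14 yeast strain, and growth is then compared with that of vehicle-treated cultures to give inhibition.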

[5] = NCI Yeast Anticancer Drug Screen. Data for the bub3 strain (AID 167); details: S. cerevisiae bub3 mutant strain, stronger effect = higher value
How it was run: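 Mutant yeast screening strain plus compound; vehicle-treated cultures serve as the 0% inhibition reference.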

[6] = NCI Yeast Anticancer Drug Screen. Data for the mlh1 rad18 strain (AID 175); details: S. cerevisiae mlh1 rad18 strain growth inhibition, stronger effect = higher value
How it was run: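 Read-out is yeast growth inhibition, calculated against vehicle-only controls. The compound was applied to a strain engineered with DNA damage repair alterations.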

[7] = at 5.0 µM (retest, dose inferred, filed as 0.5)
[8] = at 50.0 µM (retest, dose inferred, filed as 5.0)

Measured: growth inhibition

CCC(C(=O)C(C)C(O)C(C)CCc1ccc(C)c(O)c1C(=O)O)C1OC(CC)(C2CCC(O)(CC)C(C)O2)CC1C (stereo not given)
inactive: [1]; [7] 28% | [2]; [7] 56% | [3]; [7] 40% | [5]; [7] 64% | [6]; [7] 28%
active: [1]; [8] 96% | [1]; at 50.0 µM 88.2% | [2]; [8] 98% | [2]; at 50.0 µM 90.7% | [3]; [8] 97% | [3]; at 50.0 µM 90% | [4]; [7] 73% | [4]; [8] 98% | [4]; at 50.0 µM 89.2% | [5]; [8] 98% | [5]; at 50.0 µM 88.7% | [6]; [8] 97% | [6]; at 50.0 µM 88.2%

O=C1c2ccc3ccccc3c2CN2C(=O)CCC12 (stereo not given)
active: [1]; [8] 83%
inactive: [1]; [7] 4% | [1]; at 50.0 µM 25.2% | [2]; [7] -11% | [2]; [8] 16% | [2]; at 50.0 µM -6.6% | [3]; [7] -5% | [3]; [8] 28% | [3]; at 50.0 µM 21.7% | [4]; [7] 7% | [4]; [8] 66% | [4]; at 50.0 µM -4.3% | [5]; [7] -5% | [5]; [8] 39% | [5]; at 50.0 µM 6.2% | [6]; [7] 4% | [6]; [8] 43% | [6]; at 50.0 µM 23.5%

CN(C)c1ccc(/C=C(\C#N)c2c(F)cccc2F)cc1
inactive: [1]; [7] 4% | [1]; [8] -2% | [1]; at 50.0 µM 6.05% | [2]; [7] 3% | [2]; [8] 2% | [2]; at 50.0 µM -10.8% | [3]; [7] 4% | [3]; [8] 1% | [3]; at 50.0 µM 17.9% | [4]; [7] 3% | [4]; [8] -3% | [4]; at 50.0 µM 41.8% | [5]; [7] 3% | [5]; [8] -2% | [5]; at 50.0 µM 13.3% | [6]; [7] 1% | [6]; [8] -1% | [6]; at 50.0 µM 0.45%

CSc1ncccc1C(=O)[O][Sn]([c]1ccccc1)([c]1ccccc1)[c]1ccccc1
active: [1]; [7] 100% | [1]; [8] 99% | [1]; at 50.0 µM 97.3% | [2]; [7] 100% | [2]; [8] 99% | [2]; at 50.0 µM 97.9% | [3]; [7] 100% | [3]; [8] 99% | [3]; at 50.0 µM 97.7% | [4]; [7] 99% | [4]; [8] 99% | [4]; at 50.0 µM 86.7% | [5]; [7] 99% | [5]; [8] 99% | [5]; at 50.0 µM 97.5% | [6]; [7] 99% | [6]; [8] 99% | [6]; at 50.0 µM 96.8%

CC(=O)c1c(C)n(C)c2c1nnc1ccccc12
active: [1]; [8] 81% | [1]; at 50.0 µM 92.3%
inactive: [1]; [7] 53% | [2]; [7] 17% | [2]; [8] 50% | [2]; at 50.0 µM 36.9% | [3]; [7] 6% | [3]; [8] -2% | [3]; at 50.0 µM 22% | [4]; [7] 9% | [4]; [8] 31% | [4]; at 50.0 µM 59.4% | [5]; [7] 11% | [5]; [8] 48% | [5]; at 50.0 µM 27.1% | [6]; [7] 19% | [6]; [8] 56% | [6]; at 50.0 µM 68.4%

O=c1cc(-c2ccccc2)[nH]c2ccc(N3CCCC3)cc12
inactive: [1]; [7] 17% | [1]; [8] 26% | [1]; at 50.0 µM -26.8% | [2]; [7] 7% | [2]; [8] 9% | [2]; at 50.0 µM -4.35% | [3]; [7] 13% | [3]; [8] 13% | [3]; at 50.0 µM -29.9% | [4]; [7] 0% | [4]; [8] 7% | [4]; at 50.0 µM 7.25% | [5]; [7] 14% | [5]; [8] 6% | [5]; at 50.0 µM -8.65% | [6]; [7] 11% | [6]; [8] 5% | [6]; at 50.0 µM 0.5%

CC(=O)/C=C1\C(=O)Nc2ccccc21
inactive: [1]; [7] 20% | [2]; [7] 10% | [3]; [7] 16% | [4]; [7] 26% | [4]; at 50.0 µM 32.9% | [5]; [7] 12% | [6]; [7] 14%
active: [1]; [8] 97% | [1]; at 50.0 µM 85.1% | [2]; [8] 100% | [2]; at 50.0 µM 91.6% | [3]; [8] 92% | [3]; at 50.0 µM 91.7% | [4]; [8] 95% | [5]; [8] 99% | [5]; at 50.0 µM 87.7% | [6]; [8] 99% | [6]; at 50.0 µM 78.7%

CCN(CC)c1ccc(SC#N)cc1
active: [1]; [8] 93% | [1]; at 50.0 µM 91.2% | [2]; [8] 94% | [2]; at 50.0 µM 95.1% | [3]; [8] 95% | [4]; [8] 88% | [4]; at 50.0 µM 90.2% | [5]; [8] 96% | [5]; at 50.0 µM 97.5% | [6]; [8] 95% | [6]; at 50.0 µM 93.6%
inactive: [1]; [7] 1% | [2]; [7] -39% | [3]; [7] 0% | [3]; at 50.0 µM 58% | [4]; [7] -3% | [5]; [7] 10% | [6]; [7] -3%

Cc1ccc(O)c(C(c2cccc(C(c3cc(C)ccc3O)c3cc(C)ccc3O)c2)c2cc(C)ccc2O)c1
inactive: [1]; [7] 66% | [2]; [7] 54% | [3]; [7] 31% | [4]; [7] 66%
active: [1]; [8] 94% | [1]; at 50.0 µM 95.5% | [2]; [8] 97% | [2]; at 50.0 µM 95.4% | [3]; [8] 97% | [3]; at 50.0 µM 95% | [4]; [8] 96% | [4]; at 50.0 µM 91.6% | [5]; [7] 72% | [5]; [8] 96% | [5]; at 50.0 µM 95.7% | [6]; [7] 78% | [6]; [8] 96% | [6]; at 50.0 µM 95.8%

O=C([O-])c1ccc([I+]c2ccccc2)cc1
inactive: [1]; [7] 9% | [1]; [8] 65% | [1]; at 50.0 µM 57% | [2]; [7] 8% | [2]; at 50.0 µM 41.8% | [3]; [7] 18% | [3]; [8] 67% | [3]; at 50.0 µM 48.1% | [4]; [7] 1% | [4]; [8] 47% | [4]; at 50.0 µM 65.7% | [5]; [7] 12% | [5]; at 50.0 µM 47% | [6]; [7] 10%
active: [2]; [8] 72% | [5]; [8] 79% | [6]; [8] 80% | [6]; at 50.0 µM 80.9%
